CHX counter – counter-screen hit for Shiga toxin inhibitors, cycloheximide | cell reporter, cycloheximide protein synthesis inhibition counterscreen | max response, % | 12% of 300,000 active; in the data active = max response mostly above about 13%, no sharp cut-off; inactive = mostly below about 14%; note: read at 38.3 µM for the half of the compounds with a filed dose
AMA1-RON2 inh – inhibitors of Plasmodium falciparum AMA1-RON2 interaction. 0.2% of 360,000 active. Potency, µM (top dose mostly 58.2 µM), usual class: inhibitors. AlphaScreen AMA1-biotinylated RON2 peptide binding. AID 720542; note: nearly all actives have a fitted effect of over 45% in size
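AMA1 (3D7) with his tag at 25 nM final met compounds first, then biotinylated RON2 peptide at 25 nM; detection used donor plus acceptor beads, 10 µg/mL apiece, read by AlphaScreen after 30 min at room temperature.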
Pf growth 48h – P. falciparum growth inhibition at 48 hours (one generation); P. falciparum luciferase growth in erythrocytes, 48 h; Potency, µM (titrated, usually from 28.7 µM), usual class: inhibitors; 5.9% of 310,000 active; AID 504832
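A one-generation exposure of luciferase-tagged malaria parasites in RPMI 1640/Albumax erythrocyte culture, 37 C and 5% CO2. Inhibition is inferred from decreased luminescence after adding detection reagent.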
Shiga toxin inh – inhibitors of Shiga toxin in Vero cells; inhibition, % at 38.7 µM; Vero cells, Shiga toxin protein synthesis inhibition reporter; 9.2% of 290,000 active; AID 2315; in the data active = inhibition mostly above about 28%, no sharp cut-off; inactive = mostly below about 43%
SARS PLP yeast – blocks SARS-CoV papain-like protease in a yeast assay. S. cerevisiae expressing SARS-CoV PLpro, growth rescue. Potency, µM (highest dose often 32.9 µM), usual class: activators. 0.19% of 330,000 active; calls by dose curve; note: nearly all actives have a fitted effect of over 55% in size
Pf growth 96h – P. falciparum growth inhibition at 96 hour, primary screen for plastid delayed-death inhibitors. P. falciparum luciferase reporter growth, 96 h. 6.9% of 320,000 active. AID 504834. Potency, µM (series often up to 28.7 µM), most hits filed as inhibitors
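Delayed-death screen, second-generation endpoint: infected erythrocytes, 2% hematocrit, 0.05% parasitemia final; 96 hours at 37 C, 5% CO2; luciferase detection reagent; luminescence decrease equals reduced growth.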
Large screens that a line does not name were inactive. In the library only some 19% were active in any assay of this set; here they are far more common. Unless noted, calls come from the whole dose curve; as a rule, active = well fitted curve in the direction sought with a large enough effect; inconclusive = small, poorly fitted or top-dose-only effect, or another doubt; inactive = no such curve, though single readings can be large; an effect the other way counts as inactive or inconclusive.

Cc1ccc(C2=NOC(C)(c3sc(-c4ccc(Cl)cc4)nc3C)C2)cc1 (stereo not drawn)	none (no result: CHX counter, Pf growth 48h, Shiga toxin inh, SARS PLP yeast, Pf growth 96h)
O=C1CN(c2ccccc2)C(=O)N1	none
O=C(CCl)N1N=C(c2ccco2)CC1c1ccco1 (stereo not drawn)	Pf growth 48h 13µM, Pf growth 96h 13µM
Clc1cccc2c3c([nH]c12)CCNC3	Pf growth 96h 0.59µM
CC(=O)N1CC(C)Oc2ccc(S(=O)(=O)NC(CC(=O)O)c3cc(C)ccc3C)cc21 (stereo not drawn)	Pf growth 96h 12µM
CCCC(c1nnnn1Cc1cccs1)N1CCN(C)CC1 (stereo not drawn)	none
CCC(=O)c1ccc(OCC(O)Cn2nnc3ccccc32)cc1 (stereo not drawn)	CHX counter 45, Shiga toxin inh 65
O=[N+]([O-])c1cc(S(=O)(=O)N2CCCC2)ccc1NCCCN1CCOCC1	Pf growth 96h inconclusive
Cc1cc(S(=O)(=O)Nc2cccc([N+](=O)[O-])c2)c(C)s1	Pf growth 96h 2.1µM
CC1Nc2ncnc(N3CCc4ccccc4C3)c2N(Cc2ccc(Br)cc2)C1=O (stereo not drawn)	Pf growth 48h 2.08µM, Pf growth 96h 6.57µM (no result: CHX counter, Shiga toxin inh)
COc1ccccc1CN1CCN(Cc2nc(-c3cccs3)no2)CC1	CHX counter 50, Shiga toxin inh 85, Pf growth 96h 5.9µM
CCOC(=O)c1cccc(NC(=O)Cn2c(CC(=O)N3CCCC3)nc3ccccc32)c1	Pf growth 96h inconclusive (no result: AMA1-RON2 inh)
CCOc1cc(CN2CCCC(N3CCc4ccccc4C3)C2)ccc1O (stereo not drawn)	Pf growth 48h inconclusive
COc1ccc(-n2c(C)cc(C(=O)CCl)c2C)cc1	Pf growth 96h inconclusive
CCC1(CC)NC(=O)N(CC(=O)N2CCN(c3ccccc3F)CC2)C1=O	none (no result: CHX counter, Shiga toxin inh)
CSc1cccc(NC(=O)N2CCc3ccc(NC(=O)c4ccccn4)cc3C2)c1	CHX counter 18.4, Shiga toxin inh 77.4, Pf growth 96h inconclusive
Clc1ccc(-c2noc(/C=C/c3ccccc3)n2)cc1	none
N#CC1(Cc2ccc(Cl)cc2)c2ccccc2C=CN1C(=O)c1ccccc1 (stereo not drawn)	Pf growth 96h inconclusive (no result: Pf growth 48h)
COC(=O)C1=C(NC(=O)c2cccc(OC)c2)CCS1	Pf growth 96h 4.15µM
Cn1nnnc1Sc1ncnc2scc(-c3ccc(Cl)cc3)c12	Pf growth 48h 6.6µM, Pf growth 96h 3.7µM (no result: CHX counter, AMA1-RON2 inh, Shiga toxin inh)
COc1cc(C)c(CNc2ccc(OC)c(OC)c2)cc1C	CHX counter 14, Pf growth 48h 9.3µM, Shiga toxin inh 76 (no result: AMA1-RON2 inh, Pf growth 96h)
Cc1ccc(OCC(=O)N2CC(C)OC(C)C2)c([N+](=O)[O-])n1 (stereo not drawn)	none
Cc1ccc(OCC(O)CN2CC3(C)CC2CC(C)(C)C3)cc1 (stereo not drawn)	Pf growth 48h inconclusive, Pf growth 96h inconclusive
CN1/C(=C\C=N\NC(=O)c2cccnc2)C(C)(C)c2ccccc21	Pf growth 48h 0.59µM, Pf growth 96h inconclusive
Cc1cc(OC(F)F)ccc1NC(=O)Nc1ccc2c(c1)OCO2	SARS PLP yeast inconclusive, Pf growth 96h inconclusive
Cc1cccc(CC(=O)NCC2CCCCC2)c1	CHX counter 30.7, Shiga toxin inh 93.1, Pf growth 96h inconclusive
Cc1ccc(-c2nnn(CC(=O)N(Cc3ccco3)C(C(=O)NC3CCCC3)c3cccs3)n2)o1 (stereo not drawn)	Pf growth 48h 13.1µM, Pf growth 96h inconclusive
c1ccc(-c2onc(-c3ccco3)c2-c2ccc3c(c2)OCO3)cc1	Pf growth 48h inconclusive, Pf growth 96h 13.1µM
C/C(=N\NC(=S)Nc1ccccc1C)c1cc2ccccc2o1	CHX counter 17, Pf growth 48h inconclusive, Shiga toxin inh 26, Pf growth 96h 7.4µM
COc1ccc(NC(=O)C#Cc2ccccc2)cc1	CHX counter 55, Shiga toxin inh 86, Pf growth 96h inconclusive
COc1cccc(C(=O)NCCCNC(=O)c2cccc(OC)c2)c1	none (no result: Shiga toxin inh)
CCOc1ccc(CCNC(=O)COn2nnc3ccc(S(=O)(=O)N4CCOCC4)cc32)cc1OCC	Pf growth 48h inconclusive, Pf growth 96h 9.28µM (no result: CHX counter, Shiga toxin inh)
COc1ccc(CNC(=O)COC(=O)CN2C(=O)C3CCCCC3C2=O)cc1 (stereo not drawn)	none (no result: CHX counter, Pf growth 48h, Shiga toxin inh, SARS PLP yeast, Pf growth 96h)
CCS(=O)(=O)N1CCCC(C(=O)NCCCN2CCCC2=O)C1 (stereo not drawn)	Pf growth 96h 10µM
CN(CC(=O)Nc1ccc(Cl)cc1)C(=O)Cc1c(F)cccc1Cl	Pf growth 96h 11.7µM
CCOc1ccc(CCNC(=O)C2CCN(S(=O)(=O)c3ccc(C)cc3)CC2)cc1OCC	Pf growth 96h inconclusive
COCCCNC(=S)NNC(=S)Nc1cccc(Cl)c1	CHX counter 28, Pf growth 48h inconclusive, Shiga toxin inh 90
Cc1cccc(OCC(=O)NNC(=O)Nc2cccc(Cl)c2)c1C	none
O=C(Nc1ccncc1)C1CC1c1ccccc1 (stereo not drawn)	Pf growth 48h inconclusive (no result: Pf growth 96h)
CS(=O)(=O)N1N=C(c2ccco2)CC1c1ccccc1Cl (stereo not drawn)	none
CCSc1ccc(-c2nn(-c3ccccc3)cc2/C=C(/C#N)C(=O)NC)cc1	none
O=S(=O)(NN=Cc1cccc(Cl)c1)c1ccccc1	none (no result: CHX counter, Pf growth 48h, Shiga toxin inh, SARS PLP yeast, Pf growth 96h)
O=C(CN1CCN(S(=O)(=O)c2ccc(Br)cc2)CC1)Nc1ccccc1F	none
CCN1CCN(CCCN(Cc2cccs2)C(=S)Nc2ccccc2C)CC1	none
Cc1c(C(=O)N2CCN(C3CCS(=O)(=O)C3)CC2)oc2ccc(Cl)cc12 (stereo not drawn)	Pf growth 48h inconclusive (no result: CHX counter, Shiga toxin inh)
Cc1cc(CN(C)C(=O)c2ccc3nc(Cc4ccccc4F)oc3c2)n[nH]1	none
O=C(NC(=S)NCCCN1CCOCC1)c1cccc2ccccc12	Pf growth 48h inconclusive, Pf growth 96h 6.6µM
O=C(CSc1ncnc2c1oc1ccccc12)Nc1ccccc1F	none (no result: Pf growth 48h)
COc1cc(O)c(CCO)c2c1C(=O)C[C@@H](C)O2	Pf growth 96h 1.9µM
COc1ccc(C(=O)CSc2nnc(-c3ccc(C)cc3)o2)cc1	none
CS(=O)(=O)N(Cc1ccc(Cl)cc1)c1ccc(C(=O)NCCC2=CCCCC2)cc1	none (no result: Pf growth 48h)
CCOC(=O)C1CCN(C2CCN(C(=O)c3oc4c(F)cccc4c3C)CC2)CC1	Pf growth 48h 8.3µM, Pf growth 96h inconclusive
CCCCCCS(=O)Cc1ccccc1 (stereo not drawn)	none (no result: Pf growth 96h)
O=C(NCC1CCCO1)c1cc2ccccc2cc1O (stereo not drawn)	Pf growth 48h inconclusive, Pf growth 96h inconclusive (no result: CHX counter, Shiga toxin inh)
